From PubChem BioAssay
PINK1 modulator – changes PINK1 expression | Potency, µM (series often up to 76.6 µM), hits mostly activators | 410,000 tested, 0.2% active | PINK1 immunofluorescence, high-content cytometry, 24 h; active = well fitted activation curve with a large enough effect; inconclusive = small, poorly fitted or top-dose-only effect; cell line not stated here; also: nearly all actives have a fitted effect of over 65% in size
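Measures PINK1 amount and localization on or inside mitochondria by immunofluorescence. Stable cells get compounds at 5 concentrations for 24 hours before fixation and staining; CCCP controls included.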
Nrf2 ARE act – activators of Nrf2 (ARE) signaling; AID 624171; AREc32 ARE-luciferase reporter (MCF7-derived line), luminescence, 24 h; Potency, µM (series often up to 46.1 µM), most hits filed as activators; 410,000 tested, 0.31% active; also: nearly all actives have a fitted effect of over 65% in size
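Nrf2 activation is followed as ARE-luciferase induction in the AREc32 line after one day of compound treatment; luminescence is read with Steady-Glo.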
Nrf2 block – blocks Nrf2 signaling; A549 ARE-Fluc reporter, luciferase luminescence, 18-24 h; Potency, µM (series often up to 46 µM), actives largely listed as inhibitors; 360,000 tested, 2.1% active; AID 504444; also: nearly all actives have a fitted effect of over 60% in size
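Cells were seeded and rested 2 h, then exposed to compounds for 18-24 h. CellTiter-Fluor was read first as a viability measure. BugLite was added 15 min before the final luminescent read of ARE-luciferase activity in A549 cells.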
A549 tox-1 – counter-screen for Nrf2 inhibitors: cytotoxicity in A549 cells. AID 504648. 390,000 tested, 0.16% active. A549 ARE-Fluc cells, CellTiter-Fluor viability, 18-24 h. Potency, µM (top dose mostly 46 µM), most hits filed as inhibitors
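A549 ARE_Fluc cells in 5% FBS OPTI-MEM were exposed to compounds in concentration-response for 18-24 h at 37 deg C. Viability was read by CellTiter-Fluor fluorescence (Ex 405/Em 525) after 30 min, before the luciferase read.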
Epigenetic reg – regulators of epigenetic silencing causing reporter derepression in mouse cells; AID 1865; murine LDR cells, GFP reporter derepression, 30 h; 280,000 tested, 0.2% active; Potency, µM (titrated, usually from 53.9 µM), actives largely listed as activators; also: nearly all actives have a fitted effect of over 60% in size
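Murine LDR cells carrying a silenced, genomically integrated CMV-driven GFP reporter were exposed to compound for 30 hours at 37 C. After PBS washes, GFP-positive cells (20–120 um objects) were counted by laser-scanning microplate cytometry.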
FLuc enzyme inh – firefly luciferase inhibition, Nrf2 hit validation. shares compounds with Nrf2 block. purified firefly luciferase, luminescence inhibition. Potency, µM (titrated, usually from 57.5 µM), usual class: inhibitors. 1,400 tested, 4% active. AID 720522; also: nearly all actives have a fitted effect of over 65% in size
Target sequence (P08659 whole entry, looked up): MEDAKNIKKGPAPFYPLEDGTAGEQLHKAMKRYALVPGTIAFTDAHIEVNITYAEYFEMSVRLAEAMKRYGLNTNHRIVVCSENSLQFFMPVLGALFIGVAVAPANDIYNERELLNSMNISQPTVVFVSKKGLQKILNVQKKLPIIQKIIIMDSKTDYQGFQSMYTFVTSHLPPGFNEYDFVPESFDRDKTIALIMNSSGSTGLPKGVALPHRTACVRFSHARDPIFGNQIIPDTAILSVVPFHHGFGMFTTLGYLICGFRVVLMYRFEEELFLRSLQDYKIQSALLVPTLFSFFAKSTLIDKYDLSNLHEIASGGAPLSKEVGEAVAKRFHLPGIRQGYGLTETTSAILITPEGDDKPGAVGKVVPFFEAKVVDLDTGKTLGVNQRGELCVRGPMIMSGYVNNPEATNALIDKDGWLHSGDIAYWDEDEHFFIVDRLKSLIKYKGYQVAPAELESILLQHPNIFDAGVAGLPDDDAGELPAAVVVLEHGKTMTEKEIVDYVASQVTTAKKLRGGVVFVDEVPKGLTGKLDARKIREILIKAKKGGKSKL
A549 tox-2 – counter-screen for Nrf2 inhibitors: cytotoxicity in A549 ARE cells; 1,400 tested, 2% active; Potency, µM (titrated, usually from 46.1 µM), actives largely listed as inhibitors; shares compounds with Nrf2 block; A549 ARE-Fluc cells, cytotoxicity counterscreen;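 also: cells exposed to compounds for 18 to 24 hours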
ARE-Fluc inh – confirmation of Nrf2 inhibitors in A549 ARE reporter cells | shares compounds with Nrf2 block | A549 ARE-firefly luciferase reporter, luminescence | Potency, µM (highest dose often 46.1 µM), most hits filed as inhibitors | 1,400 tested, 74% active; also: nearly all actives have a fitted effect of over 65% in size
A number is an active result; . = inactive; ? = inconclusive; / = no result given; ! = a repeat was not active; [ ] = dose if it differs, or a comment. An excerpt weighted towards active compounds, which were near 2.4% of everything screened. Unless noted, calls follow the shape of the dose curve; as a rule, active = well fitted curve in the direction sought with a large enough effect; inconclusive = small, poorly fitted or top-dose-only effect, or another doubt; inactive = no such curve, though single readings can be large; an effect the other way counts as inactive or inconclusive.

SMILES	PINK1 modulator	Nrf2 ARE act	Nrf2 block	A549 tox-1	Epigenetic reg	FLuc enzyme inh	A549 tox-2	ARE-Fluc inh
CC(=O)OC(C)(C)/C=C/C(=O)C(C)(O)C1[C@H](O)C[C@@]2(C)C3CC=C4C(CC[C@@H](O)C4(C)C)[C@]3(CO)C(=O)C[C@]12C (stereo partly drawn)	.	.	0.23µM	0.26µM	/	.	?	0.16µM
CN1CC=C(c2c[nH]c3ccccc23)CC1	.	.	1.8µM	?	.	.	.	16µM
Nc1ncnc2c1ccn2[C@@H]1O[C@H](CO)[C@@H](O)[C@H]1O	.	.	3.7µM	?	/	.	?	0.65µM
N#Cc1cc2c(nc1SCC(=O)Nc1ccc(C(F)(F)F)cc1)C1CCN2CC1	.	.	8.2µM	.	.	.	.	12µM
CC1Cc2c(cnc3c2CN(C)CC3)CO1 (stereo not drawn)	/	/	/	/	.[10.1 µM]	/	/	/
CC1OC(OC2CC(O)C3(CO)C4C(O)CC5(C)C(C6=CC(=O)OC6)CCC5(O)C4CCC3(O)C2)C(O)C(O)C1O (stereo not drawn)	.	.	0.058µM	?	/	.	?	0.033µM
Cc1cccc(-n2nc(C)c(C(=O)N3CCN(c4ccccc4)CC3)c2-n2cccc2)c1	.	.	?	.	.	/	/	/
CN(C)c1ccc(C(=O)N/N=C/C23CC[C@@H](O)CC2(O)CC[C@@H]2[C@@H]3CCC3(C)C(C4=CC(=O)OC4)CCC23O)cc1 (stereo partly drawn)	.	.	5.8µM	?	.	.	?	3.7µM
c1ccc2sc(C3(N4CCCC4)CCCCC3)cc2c1	/	/	/	/	.	/	/	/
COc1cc2c(cc1O)[C@H]1Cc3ccc(OC)c(O)c3CN1CC2	/	/	/	/	.	/	/	/
COc1cc2c(cc1OC)[C@@H]1C(=O)c3ccc4c(c3O[C@@H]1CO2)C[C@H](C(C)C)O4	.	.	0.29µM	.	.	.	.	0.23µM
NC(=S)c1cn(C2OC(CO)C(O)C2O)c2ncnc(N)c12 (stereo not drawn)	.	.	?	?	.	/	/	/
COc1cc2c(cc1OC)[C@@H]1C(=O)c3ccc4oc(C(C)C)cc4c3OC1CO2 (stereo partly drawn)	/	/	/	/	.	/	/	/
COc1ccc(CC2NCC(O)C2OC(C)=O)cc1 (stereo not drawn)	.	.	0.46µM	?	.	.	.	1.5µM
C[C@]12CC[C@@H]3[C@@H](CCC4=CC(=O)CC[C@@H]43)[C@@H]1CC[C@@H]2OC(=O)CCc1ccccc1	/	/	/	/	.	/	/	/
CCCc1cc2c(n1Cc1ccco1)C(C)C1CN(C(=O)c3ccccc3)C(C)(C(=O)OC)C21 (stereo not drawn)	/	/	/	/	.	/	/	/
O=C1NO[C@@H]2CN[C@@H](C(=O)O)[C@H]12	/	/	/	/	.	/	/	/
CC(=O)OC1(C)CC(C)C(=O)C(C(O)CC2CC(=O)NC(=O)C2)C1 (stereo not drawn)	.	.	0.058µM	?	/	.	.	5.2µM
CCCCCCC[n+]1ccc(-c2cc[n+](CCCCCCC)cc2)cc1	.	.	2.6µM	.	.	.	.	8.2µM
COc1cc2c(cc1OC)[C@H]1C(=O)c3ccc4c(c3O[C@H]1CO2)C[C@@H](C(C)(C)O)O4	.	.	?	.	/	/	/	/
COc1ccc2[nH]cc(CCN=C(NC(=O)c3ccccc3OC)Nc3nc(C)cc(C)n3)c2c1	.	.	?	.	.	/	/	/
C[C@H]1CCC/C=C/[C@@H]2C[C@H](O)C[C@H]2[C@H](O)/C=C/C(=O)O1	.	.	0.23µM!	?	/	.	?	/
